In PubChem BioAssay (NCI):
Where “and” joins values, the source holds several entries; their conditions need not be identical. Equal values may be shown once. About 79,000 compounds went through this panel and 15% of them were active in at least one assay; those are over-represented in the sample as a whole. Calls of active or inactive are those of the source. Cut-off read from the data, not from the text of the source: active = growth inhibition above about 70%; inactive = the rest.

Test: NCI Yeast Anticancer Drug Screen. Data for the mec2-1 strain (AID 157)
Conditions: S. cerevisiae mec2-1 strain, at 5.0 µM (retest, dose inferred, filed as 0.5), active compounds read high
Procedure, shortened: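 Compounds were applied to mec2-1 yeast cells. Their growth was then compared with that of vehicle-treated cultures to give growth inhibition.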

For `COc1nc2c(c(=O)n1C)N=C(c1ccccc1)[C@H](C(CC(=O)c1ccccc1)c1ccccc1)C(c1ccccc1)N2` (some centres not stated), which growth inhibition is on record?
Its growth inhibition is 13% (inactive).

For `Cc1cc(-c2cc(C)c(O)c(C(C)(C)C)c2)cc(C(C)(C)C)c1O`, which growth inhibition is on record?
Its growth inhibition is 51% (inactive) and -6% (inactive).

With `Nc1cc(N)c(N=Nc2cccc3c(S(=O)(=O)O)cccc23)cc1N=Nc1cc([N+](=O)[O-])ccc1O` as the compound, how does the growth inhibition read?
The growth inhibition was 64% (inactive).

With `Nc1ccc(F)cc1S` as the compound, how does the growth inhibition read?
The growth inhibition was 9% (inactive).

Which growth inhibition does the source give for `Brc1ccccc1-c1ncc(-c2ccccc2)o1` here?
Its growth inhibition is 42% (inactive).

Which growth inhibition does the source give for `COc1cc(C2SCC(=O)N2c2ccc(-c3ccc(-n4c(-c5ccccc5)nc5ccccc5c4=O)cc3)cc2)ccc1O` (configuration not stated) here?
Its growth inhibition is -11% (inactive).

Which growth inhibition does the source give for `Nc1ncnc2c1ncn2C1OC(CO)CC1O` (configuration not stated) here?
The growth inhibition was 63% (inactive) and 17% (inactive).

Which growth inhibition does the source give for `COc1cc(CSc2ccc(O)cc2)cc(O)c1O` here?
Its growth inhibition is -14% (inactive).

For `CCOC(=O)C1N=[N+](c2ccccc2)C(=O)/C1=C\n1c(=S)[nH]c2ccc([N+](=O)[O-])cc21` (configuration not stated), which growth inhibition is on record?
Its growth inhibition is 13% (inactive).

For `CNC(=O)OCc1c(COC(=O)NC)c2n(c1C)-c1ccc(OC)cc1CCC2`, which growth inhibition is on record?
Its growth inhibition is 2% (inactive).

Which growth inhibition does the source give for `O=C(NNc1ccccc1)c1ccc(Cl)c(Cl)c1` here?
The growth inhibition was -9% (inactive).

Which growth inhibition does the source give for `Cc1ccc(CC2(OCCN(C)C)CCC(C(C)(C)C)CC2)cc1` (configuration not stated) here?
Its growth inhibition is -8% (inactive) and -7% (inactive).

For `C[C@]12CC[C@H](O)CC1=CC[C@@H]1C2CC[C@]2(C)C(=O)NC(=O)CC12` (some centres not stated), which growth inhibition is on record?
Its growth inhibition is -39% (inactive).

Which growth inhibition does the source give for `CCCC/C=C/C(C)(C(=O)OCC)C(=O)OCC` here?
Its growth inhibition is 3% (inactive).

With `CCc1c(Cl)c(C)cc(O)c1Cl` as the compound, how does the growth inhibition read?
The growth inhibition was 46% (inactive).

Which growth inhibition does the source give for `O=C(/C=C(/c1ccccc1)N1CCCCC1)c1ccccc1` here?
The growth inhibition was -12% (inactive).

For `CCCC(=O)Oc1ccc(/C=N/NC(N)=S)nc1`, which growth inhibition is on record?
The growth inhibition was -2% (inactive).

Which growth inhibition does the source give for `CCc1nc2ccc(NCCN(C)C)c3c(=O)c4ccccc4n1c23` here?
The growth inhibition was 4% (inactive).

For `Cc1sc2ccc3ccccc3c2[n+]1C`, which growth inhibition is on record?
Its growth inhibition is 49% (inactive) and -26% (inactive).

Which growth inhibition does the source give for `COc1c(O)c(C=O)c(Br)c(C=O)c1O` here?
The growth inhibition was 16% (inactive).

For `Cc1ccc(Cl)cc1NC(=O)OCCN(C)C(=O)Nc1cc(Cl)ccc1C`, which growth inhibition is on record?
Its growth inhibition is 57% (inactive).

For `Cc1nc2ccccc2nc1NNc1ccccc1`, which growth inhibition is on record?
Its growth inhibition is -7% (inactive).
